# In PubChem BioAssay AID1159580 (chemical genetic matrix, 2015):
# “And” between values parts separate entries of the source, which are not always exact repeats. Equal entries are not always repeated. The whole screen tested about 5,500 compounds, of which about 2,000 (36%) were called active. Inconclusive results (about 18%) are left out. Cut-off read from the data, not from the text of the source: active = normalized growth mostly below about 0.91 (no sharp cut-off); inconclusive = no clear call, values can overlap the other calls; inactive = mostly above about 0.92. Some of the results follow.
# Assay: chemical genetic growth profiling, strain panel (AID 1159580);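 note: tested at 20 µM; growth read once vehicle control cultures reached saturation at 30 °C; 1 = growth at the plate median or of vehicle wells; lower values mean less growth of the strain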
# Conditions: S. cerevisiae deletion strains, growth OD
smiles,measurement,setting,value
O=c1c(O)c(-c2ccccc2)oc2ccc3occc3c12,normalized growth,"locus YAL013W, strain DEP1, stronger effect = lower value",0.925 (inactive)
same,normalized growth,"locus YAL021C, strain ccr4, stronger effect = lower value",0.987 (inactive)
same,normalized growth,"locus YAL026C, strain drs2, stronger effect = lower value",0.808 (active)
same,normalized growth,"locus YAL030W, strain snc1, stronger effect = lower value",0.902 (active)
same,normalized growth,"locus YBL061C, strain skt5, stronger effect = lower value",0.811 (active)
same,normalized growth,"locus YBR009C, strain hhf1, stronger effect = lower value",0.627 (active)
same,normalized growth,"locus YBR021W, strain FUR4, stronger effect = lower value",0.889 (inactive)
same,normalized growth,"locus YBR023C, strain chs3, stronger effect = lower value",0.71 (active)
same,normalized growth,"locus YBR171W, strain sec66, stronger effect = lower value",0.962 (inactive)
same,normalized growth,"locus YBR229C, strain ROT2, stronger effect = lower value",0.955 (inactive)
same,normalized growth,"locus YBR231C, strain swc5, stronger effect = lower value",0.799 (active)
same,normalized growth,"locus YBR279W, strain paf1, stronger effect = lower value",0.796 (active)
same,normalized growth,"locus YCL011C, strain gbp2, stronger effect = lower value",0.814 (active)
same,normalized growth,"locus YCL016C, strain dcc1, stronger effect = lower value",0.766 (active)
same,normalized growth,"locus YCL029C, strain bik1, stronger effect = lower value",0.749 (active)
same,normalized growth,"locus YCL061C, strain MRC1, stronger effect = lower value",0.801 (active)
same,normalized growth,"locus YCL069W, strain vba3, stronger effect = lower value",0.662 (active)
same,normalized growth,"locus YCR088W, strain abp1, stronger effect = lower value",0.93 (inactive)
same,normalized growth,"locus YDL005C, strain med2, stronger effect = lower value",0.951 (inactive)
same,normalized growth,"locus YDL035C, strain GPR1, stronger effect = lower value",0.849 (active)
same,normalized growth,"locus YDL040C, strain nat1, stronger effect = lower value",0.93 (active)
same,normalized growth,"locus YDL074C, strain BRE1, stronger effect = lower value",0.671 (active)
same,normalized growth,"locus YDL101C, strain DUN1, stronger effect = lower value",0.858 (active)
same,normalized growth,"locus YDL185W, strain tfp1, stronger effect = lower value",0.938 (inactive)
same,normalized growth,"locus YDL192W, strain arf1, stronger effect = lower value",0.731 (active)
same,normalized growth,"locus YDR001C, strain nth1, stronger effect = lower value",0.956 (inactive)
same,normalized growth,"locus YDR069C, strain doa4, stronger effect = lower value",0.941 (inactive)
same,normalized growth,"locus YDR101C, strain arx1, stronger effect = lower value",0.765 (active)
same,normalized growth,"locus YDR137W, strain rgp1, stronger effect = lower value",0.798 (active)
same,normalized growth,"locus YDR150W, strain NUM1, stronger effect = lower value",0.954 (inactive)
same,normalized growth,"locus YDR159W, strain sac3, stronger effect = lower value",0.742 (active)
same,normalized growth,"locus YDR162C, strain NBP2, stronger effect = lower value",0.782 (active)
same,normalized growth,"locus YDR195W, strain ref2",1.23 [resistant] (active)
same,normalized growth,"locus YDR297W, strain sur2, stronger effect = lower value",0.849 (active)
same,normalized growth,"locus YDR318W, strain mcm21, stronger effect = lower value",0.799 (active)
same,normalized growth,"locus YDR334W, strain swr1, stronger effect = lower value",0.913 (inactive)
same,normalized growth,"locus YDR335W, strain msn5, stronger effect = lower value",0.773 (active)
same,normalized growth,"locus YDR388W, stronger effect = lower value",0.847 (active)
same,normalized growth,"locus YDR392W, strain spt3, stronger effect = lower value",0.172 (active)
same,normalized growth,"locus YDR502C, strain sam2, stronger effect = lower value",0.783 (active)
same,normalized growth,"locus YEL003W, strain gim4, stronger effect = lower value",0.814 (active)
same,normalized growth,"locus YEL037C, strain rad23, stronger effect = lower value",0.86 (active)
same,normalized growth,"locus YEL061C, strain CIN8 (second series), stronger effect = lower value",0.71 (active)
same,normalized growth,"locus YEL061C, strain CIN8, stronger effect = lower value",0.93 (inactive)
same,normalized growth,"locus YER015W, strain faa2, stronger effect = lower value",0.829 (active)
same,normalized growth,"locus YER016W, strain bim1, stronger effect = lower value",0.92 (active)
same,normalized growth,"locus YER110C, stronger effect = lower value",0.767 (active)
same,normalized growth,"locus YER111C, strain swi4, stronger effect = lower value",0.793 (active)
same,normalized growth,"locus YER155C, strain BEM2 (second series), stronger effect = lower value",0.25 (active)
same,normalized growth,"locus YER155C, strain BEM2, stronger effect = lower value",0.807 (active)
same,normalized growth,"locus YER167W, strain BCK2, stronger effect = lower value",0.9 (active)
same,normalized growth,"locus YFR010W, strain ubp6, stronger effect = lower value",0.926 (inactive)
same,normalized growth,"locus YGL078C, strain dbp3, stronger effect = lower value",0.884 (active)
same,normalized growth,"locus YGL086W, strain mad1, stronger effect = lower value",0.764 (active)
same,normalized growth,"locus YGL167C, strain pmr1, stronger effect = lower value",0.919 (inactive)
same,normalized growth,"locus YGL173C, strain kem1, stronger effect = lower value",0.833 (active)
same,normalized growth,"locus YGL227W, strain vid30, stronger effect = lower value",0.888 (active)
same,normalized growth,"locus YGL240W, strain doc1, stronger effect = lower value",0.566 (active)
same,normalized growth,"locus YGL248W, strain PDE1, stronger effect = lower value",0.801 (active)
same,normalized growth,"locus YGL253W, strain hxk2, stronger effect = lower value",0.501 (active)
same,normalized growth,"locus YGR135W, strain pre9, stronger effect = lower value",0.713 (active)
same,normalized growth,"locus YGR229C, strain SMI1, stronger effect = lower value",0.416 (active)
same,normalized growth,"locus YGR252W, strain gcn5, stronger effect = lower value",0.593 (active)
same,normalized growth,"locus YHR013C, strain ard1, stronger effect = lower value",0.921 (inactive)
same,normalized growth,"locus YHR027C, strain rpn1, stronger effect = lower value",0.937 (inactive)
same,normalized growth,"locus YHR030C, strain SLT2, stronger effect = lower value",0.72 (active) and 0.968 (inactive)
same,normalized growth,"locus YHR079C, strain IRE1 (second series), stronger effect = lower value",0.873 (active)
same,normalized growth,"locus YHR079C, strain IRE1, stronger effect = lower value",0.956 (inactive)
same,normalized growth,"locus YHR094C, strain hxt1, stronger effect = lower value",0.904 (active)
same,normalized growth,"locus YHR142W, strain chs7, stronger effect = lower value",0.367 (active)
same,normalized growth,"locus YHR200W, strain rpn10, stronger effect = lower value",0.798 (active)
same,normalized growth,"locus YIL066C, strain RNR3, stronger effect = lower value",0.833 (active)
same,normalized growth,"locus YIL073C, strain SPO22, stronger effect = lower value",0.733 (inactive)
same,normalized growth,"locus YIL125W, strain kgd1, stronger effect = lower value",0.886 (active)
same,normalized growth,"locus YIR030C, strain dcg1, stronger effect = lower value",0.794 (active)
same,normalized growth,"locus YJL092W, strain hpr5, stronger effect = lower value",0.879 (active)
same,normalized growth,"locus YJL095W, strain BCK1 (second series), stronger effect = lower value",0.562 (active)
same,normalized growth,"locus YJL095W, strain BCK1, stronger effect = lower value",0.437 (active) and 0.978 (inactive)
same,normalized growth,"locus YJL115W, strain asf1, stronger effect = lower value",0.943 (inactive)
same,normalized growth,"locus YJL129C, strain trk1, stronger effect = lower value",0.852 (active)
same,normalized growth,"locus YJL134W, strain LCB3, stronger effect = lower value",0.956 (inactive)
same,normalized growth,"locus YJL154C, strain vps35, stronger effect = lower value",0.939 (inactive)
same,normalized growth,"locus YJL164C, strain tpk1, stronger effect = lower value",0.781 (active)
same,normalized growth,"locus YJL166W, strain qcr8, stronger effect = lower value",0.74 (active)
same,normalized growth,"locus YJL168C, strain set2, stronger effect = lower value",0.925 (active)
same,normalized growth,"locus YJL187C, strain SWE1 (second series), stronger effect = lower value",0.847 (active)
same,normalized growth,"locus YJR043C, strain POL32, stronger effect = lower value",0.64 (active)
same,normalized growth,"locus YJR066W, strain TOR1, stronger effect = lower value",0.883 (inactive)
